In PubChem BioAssay AID485298 (National Center for Advancing Translational Sciences (NCATS), 2010):
Values joined by “and” are separate entries in the source; they are usually repeats but may differ in a detail not shown here. Identical values can stand only once. Out of some 320,000 compounds screened, about 740 (0.23%) were called active. About 2% were inconclusive and are not listed. The call rests on the fitted dose curve; in most records, active means well fitted activation curve with a large enough effect; inconclusive means small, poorly fitted or top-dose-only effect; inactive means no such curve, though single readings can be large or run the other way. The sample as a whole holds a higher share of actives than the screen did. The source holds several records for some structures; these can differ, active in one and inactive in another.

Assay: qHTS Assay for Small Molecule Inhibitors of Mitochondrial Division or Activators of Mitochondrial Fusion; further: nearly all actives have a fitted effect of over 45% in size; on growth rescue (activation): % of control where 0% means no effect
Conditions: S. cerevisiae fusion-defective mutant growth rescue, CellTiterGlo 48 h; series mostly up to 46.1 µM; growth rescue (activation): at the top concentration
In short: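 Temperature-sensitive fusion-defective S. cerevisiae (e.g. fzo1-1, mgm1-5) were grown with compound in YPEG medium (3% ethanol, 3% glycerol) for 48 hours at 37C. Growth rescue was measured as viability by CellTiterGlo luminescence after 10 minutes at ambient.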
Potency means the concentration at half of the fitted maximal effect.

SMILES	growth rescue (activation)	Potency
O=C(c1ccc(CSc2ccccc2)cc1)N1CCCCCC1		10 µM (active)
Cn1c2cc(B(O)O)sc2c2cnn(Cc3ccccc3F)c(=O)c21	-0.837% (inactive)	
NC1CCN(O)C1=O (stereo unspecified)	-8.2% (inactive)	
CCc1ccc(N(C(=O)c2csnn2)C(C(=O)NC2CCCCC2)c2cccnc2)cc1 (stereo unspecified)	12% (inactive)	
CCn1cc(/C=C(\NC(=O)c2ccc(C)cc2)C(=O)NCCN2CCOCC2)c2ccccc21	2.95% (inactive)	
CCC(=O)Nc1ccc(-c2ccc(N3CCCCC3)nn2)cc1		17.8 µM (active)
Nc1ncnc2c1c(I)cn2[C@@H]1C[C@H](N)[C@@H](O)[C@H]1O	-0.615% (inactive)	
COc1ccc([C@H]2CC(=O)C=C(c3ccc(CO)cc3)C2)cc1	10.6% (inactive)	
O=C(COC(=O)c1ccccc1Cl)NC1CCCCCCC1	13.9% (inactive)	
O=C(NCC(c1ccco1)S(=O)(=O)c1cccs1)c1ccc(F)cc1 (stereo unspecified)	-1.33% (inactive)	
CC1CN/C(=C\C(=O)c2ccc(Br)cc2)C(=O)N1 (stereo unspecified)		12.6 µM (active)
C=CCn1nc(-c2ccccc2)c2c(C)onc2c1=O	1.38% (inactive)	
O=C1CN(C(=O)CN2C(=O)NC3(CCCCC3)C2=O)c2ccccc2N1	-1.41% (inactive)	
COc1ccc(-n2c(SCC(=O)Nc3ccc(Cl)c(C)c3)nc3n[nH]c(C)c3c2=N)cc1	1.03% (inactive)	
Cc1ccc(N2CCN(C3=NC(=O)/C(=C\c4cccs4)S3)CC2)cc1		22.4 µM (active)
Cc1nc(COc2cc3oc(=O)cc(C)c3cc2Cl)cs1	3.56% (inactive)	

SMILES	growth rescue (activation)	Potency
CCN(CC)c1ccc(NC(=O)CN2CCN(CC(=O)Nc3ccc(Cl)cc3)CC2)cc1	1.98% (inactive)	
CC(CN1CCOCC1)OC(=O)c1ccc(C(C)(C)C)cc1 (stereo unspecified)	6.51% (inactive)	
Cc1c(C(=O)N2CCCc3ccccc32)sc2nc(-c3ccccc3)cn12	8.21% (inactive)	
Cc1c(S(=O)(=O)N2CC(C)CC(C)C2)c(=O)n(C)c(=O)n1C (stereo unspecified)	2.71% (inactive)	
COc1ccc(C(=O)N2CC3(C)CC2CC(C)(C)C3)cc1OC (stereo unspecified)	2.86% (inactive)	
Cc1ccc(S(=O)(=O)/N=C(/NC(=S)Nc2c(C)n(C)n(-c3ccccc3)c2=O)c2ccccc2)cc1	0.193% (inactive)	
Cc1cc(F)ccc1S(=O)(=O)Nc1ncnc2scc(-c3ccc(F)cc3)c12	-7.34% (inactive)	
COc1cc(OC)cc(C(=O)N[C@H](C(=O)Nc2nc3ccccc3[nH]2)C(C)C)c1	-2.45% (inactive)	
O=C(NC1CCCC1)C(c1ccco1)N(C(=O)c1ccco1)c1ccc(F)cc1 (stereo unspecified)	0.928% (inactive)	
Cc1cccc(NC(c2cccc(F)c2)c2ccc3ccc(C)nc3c2O)n1 (stereo unspecified)	2.76% (inactive)	
Cc1cc(C)c(/C=C2\C(=O)Nc3ccccc32)[nH]1		inactive and 16.4 µM (active)
COc1cccc(-n2c(=O)c3c(C)c(C(=O)N(C)C)sc3n(CC(=O)NCCc3ccc(OC)c(OC)c3)c2=O)c1	-2.48% (inactive)	
O=C1CCCC2=C1C(c1cccs1)CC(=O)N2c1ccc(F)cc1 (stereo unspecified)	3.59% (inactive)	
CN(C)S(=O)(=O)c1ccc(C(=O)NCC2(N3CCOCC3)CCCCC2)cc1	-7.31% (inactive)	
CC(=O)OCCOCn1cnn2c(=O)c(Br)c(C)nc12	-1.24% (inactive)	
